Screening data deposited in PubChem by National Center for Advancing Translational Sciences (NCATS).
This excerpt belongs to a sample that is enriched for hits.
RE007 growth inh – less growth of the S. pombe RE007 Vpr strain; S. pombe RE007 Vpr strain, BacTiter-Glo ATP luminescence, 24 h; Potency, µM (doses to about 92.2 µM), for the others: at the highest dose activity change, negative = less growth, hits mostly inhibitors; 360,000 compounds, 0.21% hits; AID 651644; active means well fitted falling curve with a large enough effect; inconclusive means small, poorly fitted or top-dose-only effect; inactive means no such curve, though single readings can be large or run the other way; further: potency means the concentration at half of the fitted maximal effect; on the % scale 0 is the no-effect control and ±100 the full control effect; nearly all actives have a fitted effect of over 50% in size
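Fission yeast strain RE007, carrying one chromosomally integrated HIV-1 vpr copy, was seeded at OD 0.01 in PMG+AL medium with 23 nL pinned compound. After 24 h at 30 °C and 99% humidity, viability was read by BacTiter-Glo luminescence.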
Shiga toxin inh – inhibitors of Shiga toxin in Vero cells | 290,000 compounds, 9.2% hits | inhibition, % at 38.7 µM | Vero cells, Shiga toxin protein synthesis inhibition reporter; in the data active means inhibition mostly above about 28%, no sharp cut-off; inactive means mostly below about 43%; further: 0% is about no effect
Tb PYK inh – blocks Trypanosoma brucei pyruvate kinase; Q57TT1; TbPYK enzyme, Kinase-Glo Plus ATP luminescence, 45 min; Potency, µM (highest dose often 76.8 µM), inactives show top-dose activity, negative = inhibition, most hits filed as inhibitors; 410,000 compounds, 0.12% hits; further: potency means the concentration at half of the fitted maximal effect; on the % scale 0 is the no-effect control and ±100 the full control effect; nearly all actives have a fitted effect of over 50% in size
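Luminescent Kinase-Glo Plus end-point after 45 min room-temperature reaction of T. brucei pyruvate kinase started with 130 uM ADP (final). Buffer TEA 50 mM pH 7.2 with KCl, MgCl2, BSA, Tween-20; titration-based qHTS with fitted concentration-effect curves.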
Cycloheximide cs – counter-screen for Shiga toxin inhibitors: cycloheximide protein synthesis inhibition; max response, %; cell reporter, cycloheximide protein synthesis inhibition counterscreen; 300,000 compounds, 12% hits; in the data active means max response mostly above about 13%, no sharp cut-off; inactive means mostly below about 14%; further: read at 38.3 µM for the half of the compounds with a filed dose; 0% is about no effect
FBPA Giardia inh – inhibitors of Giardia lamblia fructose-1,6-bisphosphate aldolase; Potency, µM (titrated, usually from 59.6 µM), for inactives: at the top dose activity, negative = inhibition, usual class: inhibitors; A8B2U2; purified Giardia FBPA; AID 2451; 290,000 compounds, 0.71% hits; further: potency means the concentration at half of the fitted maximal effect; on the % scale 0 is the no-effect control and ±100 the full control effect; nearly all actives have a fitted effect of over 55% in size
Target sequence (A8B2U2 whole entry, looked up): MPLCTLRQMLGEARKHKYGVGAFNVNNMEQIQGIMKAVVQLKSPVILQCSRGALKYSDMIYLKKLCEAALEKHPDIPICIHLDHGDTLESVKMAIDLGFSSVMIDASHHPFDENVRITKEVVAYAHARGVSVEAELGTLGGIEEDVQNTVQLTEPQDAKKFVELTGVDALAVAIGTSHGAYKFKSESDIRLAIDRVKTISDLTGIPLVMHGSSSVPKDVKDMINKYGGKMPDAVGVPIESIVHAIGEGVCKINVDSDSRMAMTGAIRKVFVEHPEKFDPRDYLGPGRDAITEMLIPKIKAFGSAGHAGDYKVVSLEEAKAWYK
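40 nM FBPA preincubated 10 min at RT with compound (up to 57.5 uM final), then substrate plus GAPDH/TPI/NAD/arsenate coupling and diaphorase/resazurin added. Fluorescence read after 20 min at RT, 525/598 nm.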
LmPK inh – blocks Leishmania mexicana pyruvate kinase activity | Q27686 | 290,000 compounds, 0.37% hits | Potency, µM (doses to about 57.5 µM), for the others: at the top dose activity change, negative = inhibition, usual class: inhibitors | AID 1721 | purified LmPK, Kinase-Glo ATP luminescence, 1 h; further: potency means the concentration at half of the fitted maximal effect; on the % scale 0 is the no-effect control and ±100 the full control effect
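Purified LmPK (0.1 nM) with 0.5 mM PEP and 0.1 mM ADP in imidazole buffer pH 7.2 with MgCl2/KCl, 1 h at room temperature. ATP formed was read by luciferase luminescence and normalized to no-enzyme and uninhibited controls.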
Active calls of the source: *; ? = inconclusive; . = not tested or not shown; + = active, no number. Unless noted, the call rests on the fitted dose curve; in most records, active means well fitted curve in the direction sought with a large enough effect; inconclusive means small, poorly fitted or top-dose-only effect, or another doubt; inactive means no such curve, though single readings can be large; an effect the other way counts as inactive or inconclusive.

SMILES	RE007 growth inh	Shiga toxin inh	Tb PYK inh	Cycloheximide cs	FBPA Giardia inh	LmPK inh
Cc1ccccc1C(=O)O/N=C(\N)c1cccc([N+](=O)[O-])c1	-6%	99*	2%	65*	-15%	-7%
CC(C)(C)NC[C@H](O)CSc1nc(-c2ccc(C(N)=O)s2)cs1	.	.	1%	.	.	.
Cc1cc(N/N=C/c2ccccc2O)c2ccccc2n1	18%	45	4%	26*	-1%	1%
COc1ccc(-c2cc(C(=O)Nc3cc(Cl)ccc3O)no2)cc1	-2%	70*	-2%	38*	8%	-1%
O=C(NC(=S)Nc1cc([N+](=O)[O-])ccc1Cl)c1ccccc1	-3%	62*	-3%	41*	?	5%
CCCn1c(NCc2cccc(OC)c2O)nc2ccccc21	0%	39*	-7%	28*	0%	1%
Cc1ccc(NC(=O)c2c(C)oc3ccc(O)c(CN4CCCCCC4)c23)c(C)c1	.	.	-2%	.	.	.
COc1cccc(C(=O)N(C)CC(=O)Nc2ccc(F)c(F)c2F)c1	2%	-7	2%	-6	-2%	2%
CSCCC(NS(=O)(=O)/C=C/c1ccccc1)C(=O)NCCc1ccc(S(N)(=O)=O)cc1 (configuration not stated)	10%	11	-6%	-1	0%	1%
COc1ccc(CCNC(=O)CCCOc2ccc(Cl)cc2)cc1OC	3%	6	0%	9	-1%	-7%
CCCn1c(/C=N/Nc2nc3ccccc3[nH]2)nc2ccccc21	4%	46*	-16%	49*	21%	1%
CCOC(=O)N1CCN(C(=O)CCn2nc(-c3ccc(Cl)cc3)ccc2=O)CC1	4%	-13	-2%	-3	0%	-3%
COc1ccc2nc(-c3ccccc3)cc(OC)c2c1	-23%	65*	11%	58*	-3%	7%
Cc1ccc(N/N=C(\C#N)C(N)=S)cc1C	5%	20	-4%	9	?	2%
O=c1ccn([C@@H]2O[C@H](CNCC3=Cc4cc(O)ccc4OC3)[C@@H](O)[C@H]2O)c(=O)[nH]1	-15%	.	5%	.	.	.
COCCCn1cc(CN2CC(N3CCN(Cc4cccc(C)c4)CC3)CS2(=O)=O)nn1 (configuration not stated)	-5%	.	3%	.	.	.
CCCCN(CC)CCCNC(=S)Nc1ccc2nc3n(c(=O)c2c1)CCCCC3	10%	-8	0%	-1	0%	-2%
Cc1cccc(N2CCN(C(=O)c3ccc4nc[nH]c4c3)CC2)c1C	1%	-3	0%	-5	17%	2%
Cc1cc(N2CCCC2)ccc1/C=C1\NC(=S)N(C)C1=O	-5%	28	-18%	21*	-26%	-4%
Cc1ccc(NC(=O)CNC(=O)C2CCCCC2)nc1	-9%	.	-5%	.	.	.
CCn1cc(C(=O)N2CCN(c3cccc(C)c3C)CC2)c2cc(OC)c(OC)cc2c1=O	.	.	-1%	.	.	.
COc1ccc(C(=O)Nc2nnc(Cc3ccc(OC)c(OC)c3)s2)cc1	5%	20	-2%	11*	1%	-2%
O=C(Nc1ccc(OC(F)(F)F)cc1)Nc1cccc([N+](=O)[O-])c1	3%	58*	-3%	18*	-14%	6%
Cc1cc(-c2ccc([N+](=O)[O-])cc2)cc(C)n1	-16%	.	-5%	.	.	.
COc1ccc(-c2c(C)nc3c(-c4ccc(F)cc4)cnn3c2N)cc1	-2%	53*	0%	66*	-2%	9%
SMILES	RE007 growth inh	Shiga toxin inh	Tb PYK inh	Cycloheximide cs	FBPA Giardia inh	LmPK inh
O=C(NC(C(=O)c1ccccc1)n1c(=O)cc[nH]c1=S)c1ccccc1 (configuration not stated)	-4%	+	-3%	16*	?	5%
CCC(C)NC(=O)c1ccc(NC(=O)C2=C(C)OCCS2)cc1 (configuration not stated)	-6%	9	-3%	15	16%	-3%
COc1cccc(NC(=O)Nc2nc(SC)ns2)c1	-1%	100*	-2%	54*	-28%	2%
O=C(CSc1nc2c(c(=O)[nH]1)CN(Cc1ccc3c(c1)OCO3)CC2)Nc1ccc(F)c(F)c1	.	.	1%	.	.	.
O=C(Nc1ccc2c(c1)OCO2)c1c(F)cccc1F	6%	75*	1%	33*	-6%	-21%
CCn1ncc(/C=C/C(=O)C2CC2)c1C	4%	+	3%	24	4%	0%
Cc1cnc(NC(=O)CCCSc2nc3ccccc3s2)s1	4%	31	-2%	-3	2%	-1%
Cc1cccc(OCc2nc(-c3ccc(Br)o3)no2)c1	-6%	92*	-1%	13	5%	16%
